Molecules are shown by their SMILES.

Experiment [1] concerns the target Rho-associated protein kinase 1 (Homo sapiens) (UniProt Q13464). As to conditions: at 1 µM.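 Further: reported values are mean percent inhibition of ROCK1.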
The target of experiment [2] is Rho-associated protein kinase 2 (Homo sapiens) (UniProt O75116). The settings on record: at 0.1 µM.
The target is the same in experiment [3]. The settings on record: at 1 µM.
The target of experiment [4] is Ribosomal protein S6 kinase alpha-1 (Homo sapiens) (UniProt Q15418). The settings on record: at 0.1 µM.
Chain of Ribosomal protein S6 kinase alpha-1 (Homo sapiens) (Q15418 whole entry): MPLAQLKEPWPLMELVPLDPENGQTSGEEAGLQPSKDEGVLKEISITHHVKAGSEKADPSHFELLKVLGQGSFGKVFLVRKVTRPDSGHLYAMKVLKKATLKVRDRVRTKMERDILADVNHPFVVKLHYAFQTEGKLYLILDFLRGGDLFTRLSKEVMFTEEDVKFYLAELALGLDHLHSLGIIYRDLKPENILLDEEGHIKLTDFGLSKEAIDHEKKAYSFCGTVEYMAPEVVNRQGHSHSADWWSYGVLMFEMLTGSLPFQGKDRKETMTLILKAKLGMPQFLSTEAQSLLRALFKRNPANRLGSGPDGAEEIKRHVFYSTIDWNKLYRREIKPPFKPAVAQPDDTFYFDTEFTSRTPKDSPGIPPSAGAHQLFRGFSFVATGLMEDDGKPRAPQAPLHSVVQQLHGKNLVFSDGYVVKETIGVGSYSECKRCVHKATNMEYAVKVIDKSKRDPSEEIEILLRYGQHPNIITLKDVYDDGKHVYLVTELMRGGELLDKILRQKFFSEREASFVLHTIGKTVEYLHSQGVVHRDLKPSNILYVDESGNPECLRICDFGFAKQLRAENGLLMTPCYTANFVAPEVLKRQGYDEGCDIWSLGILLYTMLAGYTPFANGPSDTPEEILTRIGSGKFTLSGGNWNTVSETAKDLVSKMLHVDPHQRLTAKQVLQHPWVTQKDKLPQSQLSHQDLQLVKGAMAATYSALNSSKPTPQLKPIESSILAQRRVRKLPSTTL
For experiment [5] the target is unchanged. As to conditions: at 1 µM.
The target in experiment [6] is Ribosomal protein S6 kinase alpha-3 (Homo sapiens) (UniProt P51812). As to conditions: at 0.1 µM.
Chain of Ribosomal protein S6 kinase alpha-3 (Homo sapiens) (P51812 whole entry): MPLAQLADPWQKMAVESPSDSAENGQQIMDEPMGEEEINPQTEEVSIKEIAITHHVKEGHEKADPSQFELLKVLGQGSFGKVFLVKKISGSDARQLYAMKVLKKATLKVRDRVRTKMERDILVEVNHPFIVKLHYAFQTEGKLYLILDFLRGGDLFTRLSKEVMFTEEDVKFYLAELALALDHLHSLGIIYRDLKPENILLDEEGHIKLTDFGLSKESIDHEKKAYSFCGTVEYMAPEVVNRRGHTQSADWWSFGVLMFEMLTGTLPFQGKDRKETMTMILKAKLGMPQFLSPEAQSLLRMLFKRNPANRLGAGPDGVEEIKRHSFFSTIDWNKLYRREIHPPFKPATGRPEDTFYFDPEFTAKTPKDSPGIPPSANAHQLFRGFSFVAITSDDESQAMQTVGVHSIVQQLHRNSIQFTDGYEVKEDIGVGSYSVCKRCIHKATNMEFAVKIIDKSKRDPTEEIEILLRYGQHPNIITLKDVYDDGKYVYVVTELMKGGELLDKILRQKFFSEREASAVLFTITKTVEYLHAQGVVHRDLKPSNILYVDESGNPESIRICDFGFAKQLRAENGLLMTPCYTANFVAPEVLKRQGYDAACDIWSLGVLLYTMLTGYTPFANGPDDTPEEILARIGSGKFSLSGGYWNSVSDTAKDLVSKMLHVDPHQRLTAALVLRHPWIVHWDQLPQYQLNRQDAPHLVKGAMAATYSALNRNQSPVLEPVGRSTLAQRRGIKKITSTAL
The target is the same in experiment [7]. As to conditions: at 1 µM.
The target in experiment [8] is Ribosomal protein S6 kinase alpha-2 (Homo sapiens) (UniProt Q15349). The settings on record: at 0.1 µM.
Chain of Ribosomal protein S6 kinase alpha-2 (Homo sapiens) (Q15349 whole entry): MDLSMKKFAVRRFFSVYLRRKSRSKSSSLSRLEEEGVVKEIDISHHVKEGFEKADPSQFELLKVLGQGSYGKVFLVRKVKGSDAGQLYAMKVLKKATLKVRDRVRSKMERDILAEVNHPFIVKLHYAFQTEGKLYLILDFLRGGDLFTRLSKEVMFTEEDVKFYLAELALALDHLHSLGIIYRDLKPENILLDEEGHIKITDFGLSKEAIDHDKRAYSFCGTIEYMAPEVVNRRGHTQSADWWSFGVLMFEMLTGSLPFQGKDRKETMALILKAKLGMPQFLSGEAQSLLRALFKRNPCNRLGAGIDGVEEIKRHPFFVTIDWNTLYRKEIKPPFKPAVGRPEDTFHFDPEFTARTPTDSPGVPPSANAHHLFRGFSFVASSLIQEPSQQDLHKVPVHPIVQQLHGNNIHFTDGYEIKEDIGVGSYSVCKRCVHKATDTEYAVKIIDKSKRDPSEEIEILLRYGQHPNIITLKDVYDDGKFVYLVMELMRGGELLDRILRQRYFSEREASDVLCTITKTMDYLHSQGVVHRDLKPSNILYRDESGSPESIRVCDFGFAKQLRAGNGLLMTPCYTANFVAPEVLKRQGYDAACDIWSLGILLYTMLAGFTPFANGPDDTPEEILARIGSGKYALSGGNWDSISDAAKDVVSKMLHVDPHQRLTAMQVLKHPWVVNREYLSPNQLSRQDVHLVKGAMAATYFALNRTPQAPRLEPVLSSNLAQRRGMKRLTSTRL
Experiment [9] has the same target. As to conditions: at 1 µM.
The target in experiment [10] is Ribosomal protein S6 kinase alpha-6 (Homo sapiens) (UniProt Q9UK32). The settings on record: at 0.1 µM.
Chain of Ribosomal protein S6 kinase alpha-6 (Homo sapiens) (Q9UK32 whole entry): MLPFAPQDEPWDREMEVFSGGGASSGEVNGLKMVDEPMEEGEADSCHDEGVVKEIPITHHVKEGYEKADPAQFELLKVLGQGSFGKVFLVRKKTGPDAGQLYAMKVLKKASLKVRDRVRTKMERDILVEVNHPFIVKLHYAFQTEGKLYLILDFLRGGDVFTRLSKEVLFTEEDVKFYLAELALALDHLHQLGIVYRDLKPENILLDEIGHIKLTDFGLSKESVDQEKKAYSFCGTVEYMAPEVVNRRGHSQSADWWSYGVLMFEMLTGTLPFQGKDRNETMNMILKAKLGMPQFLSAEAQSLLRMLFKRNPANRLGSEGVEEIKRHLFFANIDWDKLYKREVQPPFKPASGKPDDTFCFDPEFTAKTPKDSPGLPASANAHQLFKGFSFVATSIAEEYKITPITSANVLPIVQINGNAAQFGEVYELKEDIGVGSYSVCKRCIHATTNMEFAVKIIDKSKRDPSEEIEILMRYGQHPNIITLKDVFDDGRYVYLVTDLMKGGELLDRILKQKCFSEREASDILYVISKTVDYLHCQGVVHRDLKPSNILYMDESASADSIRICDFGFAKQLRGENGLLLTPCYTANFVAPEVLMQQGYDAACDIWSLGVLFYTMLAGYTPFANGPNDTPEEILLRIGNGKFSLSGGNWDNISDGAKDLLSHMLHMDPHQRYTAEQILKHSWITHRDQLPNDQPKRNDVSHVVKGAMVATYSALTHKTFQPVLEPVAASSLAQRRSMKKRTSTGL
The target is the same in experiment [11]. As to conditions: at 1 µM.
Experiment [12] deals with T1, Serine/threonine-protein kinase Sgk1 (Homo sapiens) (UniProt O00141).
T1 sequence (whole entry): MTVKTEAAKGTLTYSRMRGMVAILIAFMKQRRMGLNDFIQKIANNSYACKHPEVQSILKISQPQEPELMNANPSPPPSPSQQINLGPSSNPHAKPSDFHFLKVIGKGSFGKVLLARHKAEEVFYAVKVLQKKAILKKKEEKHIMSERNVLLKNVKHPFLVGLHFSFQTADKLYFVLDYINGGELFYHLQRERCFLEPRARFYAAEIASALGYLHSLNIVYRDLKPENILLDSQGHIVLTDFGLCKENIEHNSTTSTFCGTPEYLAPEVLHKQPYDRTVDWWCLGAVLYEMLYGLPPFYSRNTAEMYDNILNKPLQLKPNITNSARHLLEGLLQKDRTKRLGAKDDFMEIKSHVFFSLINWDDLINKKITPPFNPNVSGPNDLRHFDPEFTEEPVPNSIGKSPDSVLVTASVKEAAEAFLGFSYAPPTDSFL
The settings on record: at 0.1 µM.

Experiment [13] has as its target T1, Serine/threonine-protein kinase Sgk1 (Homo sapiens). As to conditions: at 1 µM.
The target in experiment [14] is T2, Serine/threonine-protein kinase Sgk2 (Homo sapiens) (UniProt Q9HBY8).
T2 sequence (whole entry): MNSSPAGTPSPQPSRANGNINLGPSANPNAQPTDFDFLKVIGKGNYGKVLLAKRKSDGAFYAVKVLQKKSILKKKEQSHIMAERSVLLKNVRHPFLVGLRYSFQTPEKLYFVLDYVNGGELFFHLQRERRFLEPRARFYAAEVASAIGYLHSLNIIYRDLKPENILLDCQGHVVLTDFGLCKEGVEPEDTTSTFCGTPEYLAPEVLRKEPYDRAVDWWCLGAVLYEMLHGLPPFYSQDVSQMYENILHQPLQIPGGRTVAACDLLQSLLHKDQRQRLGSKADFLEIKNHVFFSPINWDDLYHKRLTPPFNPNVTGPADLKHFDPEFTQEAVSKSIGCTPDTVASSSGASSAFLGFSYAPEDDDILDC
The settings on record: at 0.1 µM.

Experiment [15] concerns the target T2, Serine/threonine-protein kinase Sgk2 (Homo sapiens). The settings on record: at 1 µM.
Experiment [16] deals with T3, Serine/threonine-protein kinase Sgk3 (Homo sapiens) (UniProt Q96BR1).
T3 sequence (whole entry): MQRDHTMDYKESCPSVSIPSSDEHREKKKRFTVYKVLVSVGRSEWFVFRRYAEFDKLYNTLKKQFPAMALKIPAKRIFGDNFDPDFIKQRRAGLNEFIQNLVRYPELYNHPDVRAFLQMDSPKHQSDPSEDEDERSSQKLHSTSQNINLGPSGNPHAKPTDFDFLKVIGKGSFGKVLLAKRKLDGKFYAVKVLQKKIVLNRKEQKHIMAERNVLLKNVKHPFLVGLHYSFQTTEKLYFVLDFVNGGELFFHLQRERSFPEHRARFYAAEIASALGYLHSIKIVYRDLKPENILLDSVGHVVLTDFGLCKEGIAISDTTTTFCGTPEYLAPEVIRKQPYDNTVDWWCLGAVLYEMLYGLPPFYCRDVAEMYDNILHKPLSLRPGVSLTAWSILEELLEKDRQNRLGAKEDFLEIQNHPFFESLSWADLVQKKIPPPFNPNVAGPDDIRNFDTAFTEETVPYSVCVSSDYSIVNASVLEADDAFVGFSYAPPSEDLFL
The settings on record: at 0.1 µM.

The target in experiment [17] is T3, Serine/threonine-protein kinase Sgk3 (Homo sapiens). As to conditions: at 1 µM.
The target of experiment [18] is 5'-AMP-activated protein kinase catalytic subunit alpha-1 (Homo sapiens) (UniProt Q13131). The settings on record: at 0.1 µM.
Chain of 5'-AMP-activated protein kinase catalytic subunit alpha-1 (Homo sapiens) (Q13131 whole entry, looked up): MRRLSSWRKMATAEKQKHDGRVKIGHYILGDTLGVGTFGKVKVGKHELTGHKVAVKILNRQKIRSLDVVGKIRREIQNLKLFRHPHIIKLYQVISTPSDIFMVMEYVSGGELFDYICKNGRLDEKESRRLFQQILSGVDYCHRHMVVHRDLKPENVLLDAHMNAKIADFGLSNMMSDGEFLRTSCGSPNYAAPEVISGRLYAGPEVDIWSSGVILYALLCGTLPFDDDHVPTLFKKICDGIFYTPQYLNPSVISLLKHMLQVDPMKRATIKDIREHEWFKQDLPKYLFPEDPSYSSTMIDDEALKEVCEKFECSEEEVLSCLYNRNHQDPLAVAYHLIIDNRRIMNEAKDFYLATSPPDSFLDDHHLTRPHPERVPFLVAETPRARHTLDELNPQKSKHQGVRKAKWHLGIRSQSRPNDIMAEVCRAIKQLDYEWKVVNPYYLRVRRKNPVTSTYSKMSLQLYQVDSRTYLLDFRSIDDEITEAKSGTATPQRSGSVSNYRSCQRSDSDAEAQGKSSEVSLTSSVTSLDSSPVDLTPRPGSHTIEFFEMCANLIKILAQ
The target is the same in experiment [19]. The settings on record: at 1 µM.
Experiment [20] has as its target 5'-AMP-activated protein kinase catalytic subunit alpha-2 (Homo sapiens) (UniProt P54646). As to conditions: at 0.1 µM.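 Further: mean inhibition measured on the AMPK complex of alpha2, beta1 and gamma1 subunits.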

Chain of Rho-associated protein kinase 1 (Homo sapiens) (Q13464 2-1354 limits assumed): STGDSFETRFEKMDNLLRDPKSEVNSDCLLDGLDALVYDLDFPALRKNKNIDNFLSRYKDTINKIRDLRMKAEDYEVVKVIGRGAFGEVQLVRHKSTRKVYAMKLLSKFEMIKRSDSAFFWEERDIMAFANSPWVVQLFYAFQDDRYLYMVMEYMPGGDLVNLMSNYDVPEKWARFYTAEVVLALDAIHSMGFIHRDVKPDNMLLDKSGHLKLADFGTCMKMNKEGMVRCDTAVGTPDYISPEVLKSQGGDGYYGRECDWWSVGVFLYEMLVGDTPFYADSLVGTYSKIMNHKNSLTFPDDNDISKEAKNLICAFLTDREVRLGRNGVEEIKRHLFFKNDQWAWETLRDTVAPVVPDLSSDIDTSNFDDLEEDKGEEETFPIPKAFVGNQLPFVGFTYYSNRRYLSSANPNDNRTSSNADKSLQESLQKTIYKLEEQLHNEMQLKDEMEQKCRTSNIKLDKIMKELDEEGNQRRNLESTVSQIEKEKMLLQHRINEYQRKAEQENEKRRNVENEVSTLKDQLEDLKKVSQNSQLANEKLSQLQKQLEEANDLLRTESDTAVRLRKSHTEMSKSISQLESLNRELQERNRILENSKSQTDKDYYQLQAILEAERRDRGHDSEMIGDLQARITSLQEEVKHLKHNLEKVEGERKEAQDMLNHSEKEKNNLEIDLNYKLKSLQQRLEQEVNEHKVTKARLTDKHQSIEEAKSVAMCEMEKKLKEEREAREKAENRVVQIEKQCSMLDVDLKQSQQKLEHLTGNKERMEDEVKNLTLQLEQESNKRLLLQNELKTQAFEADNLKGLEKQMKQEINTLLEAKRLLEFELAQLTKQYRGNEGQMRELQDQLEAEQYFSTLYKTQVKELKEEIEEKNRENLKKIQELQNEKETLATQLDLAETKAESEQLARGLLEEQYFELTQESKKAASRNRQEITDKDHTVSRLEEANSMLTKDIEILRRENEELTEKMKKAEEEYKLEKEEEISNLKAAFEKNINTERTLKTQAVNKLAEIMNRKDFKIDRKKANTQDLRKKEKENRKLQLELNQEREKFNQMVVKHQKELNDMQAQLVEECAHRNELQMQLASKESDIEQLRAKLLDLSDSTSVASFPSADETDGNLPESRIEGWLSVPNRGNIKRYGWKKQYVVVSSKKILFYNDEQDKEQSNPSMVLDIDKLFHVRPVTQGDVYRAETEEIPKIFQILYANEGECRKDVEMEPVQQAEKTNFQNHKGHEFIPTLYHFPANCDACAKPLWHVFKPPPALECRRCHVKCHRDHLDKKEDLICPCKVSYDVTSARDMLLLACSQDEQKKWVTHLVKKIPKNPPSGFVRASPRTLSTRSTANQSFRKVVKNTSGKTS

For orientation: inhibition means the change of the read-out against control, counted positive when it falls. With `Cc1cc(-c2ccccn2)cc(C)c1/C=C/c1cncc(-c2nn[nH]n2)c1`, the inhibition in experiment [1] is 2.97%; in experiment [2], 1.11%; in experiment [3] it was 3.33%; in [4] it was -1.27%; in experiment [5] it was 1.85%; in experiment [6] it was -0.57%. Also, the inhibition in [7] is 1.01%; in [8], 0.4%; in [9] it was 1.84%; in [10], -1.04%; in experiment [11], 1.31%; in experiment [12] it was 0.67%. For the same compound, the inhibition in experiment [13] is 1.66%; in experiment [14] it was 3.28%; in experiment [15], -0.92%; in experiment [16] it was 4.48%; in experiment [17] it was 2.45%; in experiment [18], 0.33%. Also, the inhibition is 3.53% in experiment [19] and 6.43% in experiment [20].
Regarding `Cc1ccc2c(-c3ccnc(Nc4ccc5c(c4)OCCO5)n3)c(-c3ccc(C(F)(F)F)cc3)nn2n1`, the inhibition was 1.22% in [1]; 0.44% in experiment [2]; 1.89% in [3]; 0.91% in experiment [4]; 0.79% in experiment [5]; 1.19% in [6]. In addition, the inhibition in experiment [7] is 1.86%; in [8], 1.06%; in [9], 1.53%; in experiment [10] it was -0.18%; in [11] it was 0.44%; in experiment [12] it was 0.85%. The inhibition is 1.65% in [13]; -0.62% in [14]; -1.7% in experiment [15]; 0.16% in experiment [16]; -1.14% in [17]; 0.51% in [18]. The inhibition in experiment [19] is 3.23%; in [20], 0.13%.
As for `Cc1ccc(C(=O)NC2CC2)cc1-c1ccc2[nH]ncc2c1`, the inhibition in experiment [1] came to 6.16%; in experiment [2] it was 0.52%; in experiment [3], 16.1%; in experiment [4], 1.16%; in experiment [5] it was 1.93%; in experiment [6], 2.94%. Also, the inhibition in experiment [7] was 4.97%; in [8], -0.94%; in experiment [9], 0.23%; in [10], -0.73%; in experiment [11], -0.57%; in [12], -2.34%. Also, the inhibition in experiment [13] was -1.16%; in experiment [14] it was -5.03%; in experiment [15], -0.82%; in experiment [16], -5.05%; in experiment [17], 1.68%; in [18], -1.87%. Also, the inhibition was found to be 0.2% in experiment [19] and 0.12% in [20].
In the case of `COc1cc2ncn(-c3cc(OCc4ccccc4S(C)(=O)=O)c(C#N)s3)c2cc1OC`, the inhibition in experiment [1] stood at 6.5%; in experiment [2], 5.73%; in experiment [3] it was 6.61%; in [4], 5.57%; in experiment [5] it was 14%; in experiment [6] it was 5.02%. In addition, the inhibition was 13.7% in experiment [7]; 3.37% in experiment [8]; 10.2% in experiment [9]; 3.14% in experiment [10]; 16.4% in experiment [11]; 2.34% in experiment [12]. The inhibition in experiment [13] came out at 4.47%; in [14], 2.96%; in [15], 4.38%; in experiment [16] it was 4.43%; in [17], 4.05%; in [18] it was 33.4%. Further, the inhibition was determined as 74.6% in [19] and 5.84% in [20].
For the compound `CS(=O)(=O)Nc1cccc(-c2ccc3c(NC(=O)C4CC4)n[nH]c3c2)c1`, the inhibition in experiment [1] was 0.09%; in [2], 0.82%; in [3] it was -0.9%; in experiment [4], -0.15%; in experiment [5], -0.83%; in experiment [6] it was 1.31%. The inhibition came to 1.41% in [7]; 1.1% in [8]; 2.19% in [9]; 1.24% in experiment [10]; 1.64% in [11]; 1.2% in experiment [12]. Besides, the inhibition in [13] is 1.36%; in [14], 0.93%; in experiment [15], -0.04%; in experiment [16], 1.19%; in [17], -0.96%; in experiment [18], 1.97%. The inhibition is 1.56% in experiment [19] and -0.32% in [20].
Consider `CN(C)c1cc2c(Nc3ccc4c(cnn4Cc4ccccc4)c3)ncnc2cn1`, for which the inhibition in experiment [1] is 2.38%; in [2], 2.57%; in [3], 3.89%; in [4], 0.98%; in experiment [5], 3.04%; in experiment [6], 1.41%. In addition, the inhibition was determined as 2.13% in experiment [7]; 1.63% in experiment [8]; 3.42% in experiment [9]; 0.97% in experiment [10]; 1.71% in experiment [11]; 1.94% in [12]. Further, the inhibition was 2.27% in experiment [13]; 0.16% in experiment [14]; -0.04% in [15]; 1.86% in experiment [16]; 1.33% in experiment [17]; 2.65% in experiment [18]. Moreover, the inhibition in experiment [19] came out at 3.27%; in [20] it was 1.84%.
As for `COc1cc(/C=N/Nc2ncnc3c2cnn3C(C)C)ccc1O`, the inhibition in [1] came to 4.3%; in [2], 0.86%; in [3], 2.83%; in experiment [4] it was 10.4%; in [5], 1.08%; in [6] it was 0.95%. In addition, the inhibition in experiment [7] came to 1.27%; in [8] it was 1.98%; in [9], 2.99%; in experiment [10], 1.4%; in experiment [11], 3.17%; in experiment [12], 1.69%. The inhibition in [13] was 2.88%; in [14], 1.5%; in [15], 1.93%; in experiment [16], 0.68%; in experiment [17], 2.8%; in experiment [18], 1.32%. For the same compound, the figures for the inhibition in experiment [19] and in experiment [20] were 4.22% and 3.01%, respectively.
